Abeta yeast res – A-beta toxicity reversal in yeast; yeast expressing A-beta42, growth rescue, OD600, 48 h; response scale: 0% DMSO, 100% iron-clioquinol control; Potency, µM (titrated, usually from 46.1 µM), usual class: activators; hit rate 0.063% among 410,000; also: nearly all actives have a fitted effect of over 55% in size
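Yeast A-beta toxicity model in growth medium with pinned compounds, 48 h at 30 C; growth read as absorbance at 600 nm. Normalized to FeCl3/clioquinol equimolar mix (positive) and DMSO (negative).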
aSyn yeast inh – inhibitors of alpha-synuclein toxicity in yeast. Yeast expressing alpha-synuclein, growth rescue, BacTiter-Glo, 24 h. Potency, µM (highest dose often 46.1 µM), actives largely listed as activators. hit rate 0.14% among 370,000. AID 652106; also: nearly all actives have a fitted effect of over 65% in size
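Rescue of yeast growth: cells expressing toxic alpha-synuclein, induced in galactose at OD600 0.02, incubated with compound 24 h at 30 C. ATP luminescence quantified growth; inhibitors of toxicity appear as activators.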
FUS yeast rescue – rescues growth of FUS-expressing yeast. Potency, µM (titrated, usually from 76.6 µM), hits mostly activators. hit rate 0.24% among 390,000. S. cerevisiae FUS-expressing, growth rescue, OD600, 24 h. AID 1347120; also: nearly all actives have a fitted effect of over 55% in size
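Compound concentration series was pinned onto galactose-induced FUS-expressing yeast seeded at OD 0.005. Plates sat 24hr at 30C; absorbance at 600 nm gave growth. DMSO served as background control.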
TDP43 rescue – TDP-43 toxicity inhibition in yeast | TDP-43 expressing yeast growth rescue, BacTiter-Glo, 24 h | Potency, µM (highest dose often 46.1 µM), hits mostly activators | hit rate 1.8% among 410,000 | AID 652104; also: nearly all actives have a fitted effect of over 50% in size
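Yeast cells expressing TDP-43 under galactose induction are exposed to compounds for 24 hr at 30 deg C. BacTiter-Glo luminescence measures growth, so protective compounds score as activators.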
Large screens that a line does not name were inactive. The list is not random: actives were taken first. Their share in the collection is about 2.1%. Calls follow the shape of the dose curve; as a rule, active = well fitted curve in the direction sought with a large enough effect; inconclusive = small, poorly fitted or top-dose-only effect, or another doubt; inactive = no such curve, though single readings can be large; an effect the other way counts as inactive or inconclusive.

CCOc1ccc2nc(N(Cc3cccnc3)C(=O)c3ccco3)sc2c1	TDP43 rescue 20µM (no result: aSyn yeast inh)
CC(C)c1ccc(C2c3[nH]c4ccccc4c3C[C@H]3C(=O)N(c4ccccc4C(=O)N4CCC[C@H]4C(=O)O)C(=O)N23)cc1 (stereo partly specified)	FUS yeast rescue inconclusive
CCC(=O)c1ccc(OCC(=O)N2CCN(C(=O)c3ccccc3)CC2)cc1	none
Cc1ccc(NC(=O)CCSc2nnc(C)s2)cc1	none
CCCCCCC1CC(CCc2nc(=S)[nH][nH]2)C(=O)O1 (stereo unspecified)	none
O=c1oc2cc(O)ccc2cc1-c1ccccc1	TDP43 rescue 16µM (no result: Abeta yeast res)
COc1ccc(N2CCN(C(=O)CSc3ncnc4scc(-c5ccc(C)cc5)c34)CC2)cc1	TDP43 rescue 11µM
Cc1c(C(=O)Nc2nc(-c3ccccn3)cs2)oc2ccccc12	FUS yeast rescue inconclusive, TDP43 rescue 6.3µM
COc1cccc(C2C(C#N)=C(N)N(c3ncn[nH]3)C3=C2C(=O)CCC3)c1 (stereo unspecified)	none (no result: FUS yeast rescue)
C=CCn1c(O)c(N=NC(=O)CNC(=O)/C=C/c2ccc(OC)cc2)c2ccccc21	none
CCOC(=O)CCCc1ccc(/C(C)=N/NC(=S)NC)cc1	Abeta yeast res inconclusive
O=C(c1ccco1)N1CCN(c2ncnc3scc(-c4ccc(Cl)cc4)c23)CC1	TDP43 rescue 25µM
O=C(NC(=S)Nc1ccc(Br)cc1)C1CCCCC1	Abeta yeast res inconclusive
Cc1ccc(C(C)C)c(OCC(=O)Nc2ccccc2N2CCN(C)CC2)c1	none
NC(=O)CC(NC(=O)c1cccc(Br)c1)c1ccc(N2CCC(N3CCCCC3)CC2)c([N+](=O)[O-])c1 (stereo unspecified)	none
Cc1ccc(NS(=O)(=O)c2ccc3[nH]c4c(c3c2)CCCCCC4)cc1Cl	FUS yeast rescue 22µM
FC(F)(F)c1cccc(N2CCN(c3nc4ccccc4n4cnnc34)CC2)c1	TDP43 rescue 22µM (no result: aSyn yeast inh)
O=C(NCc1ccccc1C(F)(F)F)C1CC(c2ccccc2[N+](=O)[O-])=NO1 (stereo unspecified)	TDP43 rescue 13µM
Cc1ccnc(NC(=O)c2ccccc2NC(=O)c2ccccc2)c1	TDP43 rescue inconclusive
CC(Oc1cccc(Br)c1)C(=O)NNC(=O)c1ccccn1 (stereo unspecified)	Abeta yeast res inconclusive, aSyn yeast inh inconclusive, TDP43 rescue 25.1µM
CCOC(=O)N1CCN(C(=O)C[C@@H]2C[C@@]3(C(=O)OC)CCCCC=C3N(Cc3ccc(Cl)cc3Cl)C2=O)CC1	FUS yeast rescue inconclusive, TDP43 rescue 22µM
CC1CCCC(NC(=O)CSc2ncnc3ccccc23)C1C (stereo unspecified)	TDP43 rescue 14µM
CCn1ncc(Cl)c1C(=O)NC(=S)Nc1ccccc1Br	TDP43 rescue 5.6µM
Cn1ccc2c(-c3ccc(C(C)(C)C)cc3)cc3c(c21)C1CCC3O1 (stereo unspecified)	none
N#C/C(=C\c1ccc[nH]1)Sc1nc2ccccc2s1	TDP43 rescue 22µM
COc1cccc(OC)c1C(=O)Nc1ccccc1N1CCCC1	none
CCOc1ccc(CCNC(=O)CCSCc2cccc(Cl)c2)cc1OCC	TDP43 rescue 22µM (no result: aSyn yeast inh)
CC1=C(C)CC(C(=O)N2CCN(Cc3ccc4c(c3)OCO4)CC2)C(C(=O)O)C1 (stereo unspecified)	none
CCN(Cc1ccccc1)C(=O)c1cnn(-c2ccc(F)cc2)c1-n1cccc1	TDP43 rescue 35µM
CC(C)COC(=O)NCCCOC(=O)Nc1ccccc1	none
CCOc1ccc(Nc2c3c(nc4nncn24)CCC3)cc1	TDP43 rescue 35µM (no result: aSyn yeast inh)
Cc1cc(Nc2cccc(C(F)(F)F)c2)nc2ccc(NC(=O)c3cccc(Cl)c3)cc12	Abeta yeast res inconclusive, FUS yeast rescue inconclusive, TDP43 rescue 17.8µM (no result: aSyn yeast inh)
Cc1cc(C)c(S(=O)(=O)c2ccc(Cl)cc2)c(Cl)n1	TDP43 rescue inconclusive
CCCCN(C(=O)CSc1nn(-c2ccc(F)cc2)c(=S)s1)c1c(N)n(CCCC)c(=O)[nH]c1=O	FUS yeast rescue 7.1µM
Cc1ccc(S(=O)(=O)Nc2cccc3cccnc23)c([N+](=O)[O-])c1	aSyn yeast inh 18µM, TDP43 rescue 7.9µM
COc1ccc(/C=C/C(=O)c2ccc([N+](=O)[O-])o2)cc1OC	none
O=C(Cc1ccccc1[N+](=O)[O-])NCc1ccc(Cl)cc1Cl	none (no result: FUS yeast rescue)
Cn1c(CN2CCN(C(=O)c3ccccc3Cl)CC2)nc2cc([N+](=O)[O-])ccc21	none
CCn1cc(C(=O)NC(=S)Nc2ccccc2Br)cn1	TDP43 rescue 14.1µM
CC[C@@H](C)C(NC(=O)OC(C)(C)C)c1cn([C@@H](CCCCNC(=O)OC(C)(C)C)C(=O)N2CCN(C(=O)OC(C)(C)C)CC2)nn1 (stereo partly specified)	none
O=C(NCC(c1cccs1)N1CCOCC1)c1cn(-c2ccccc2)nc1-c1ccc(F)cc1 (stereo unspecified)	none
Cc1cc(Nc2cccc(Cl)c2)nc2ccc(NC(=O)c3ccc(F)cc3Cl)cc12	FUS yeast rescue inconclusive, TDP43 rescue 20µM (no result: aSyn yeast inh)
CCOc1ccccc1NC(=O)CN1C(=O)COc2ccc(C)cc21	TDP43 rescue 11.2µM
O=C(c1ccc2c(c1)N(Cc1ccc(Cl)cc1)C(=O)c1ccccc1S2(=O)=O)N1CCc2ccccc21	FUS yeast rescue 7.9µM (no result: aSyn yeast inh)
CCn1cc2nc(SCC(=O)Nc3ccc(OC)c(Cl)c3)n(Cc3ccc(OC)cc3)c(=O)c2n1	none (no result: aSyn yeast inh)
N#Cc1ccc(C(C(=O)Nc2ccc3c(c2)OCCO3)n2c(=O)c(-c3ccco3)nc3ccccc32)cc1 (stereo unspecified)	aSyn yeast inh inconclusive, FUS yeast rescue 6.3µM
O=C(Nc1ccccn1)C1CCN(S(=O)(=O)c2ccc3ccccc3c2)CC1	TDP43 rescue 11µM
O=[N+]([O-])c1cc(C(F)(F)F)ccc1NCCc1c[nH]c2ccccc12	TDP43 rescue 22µM
Oc1ccccc1N1CCN(c2ncnc3scc(-c4ccc(F)cc4)c23)CC1	FUS yeast rescue inconclusive, TDP43 rescue 22µM
CS(=O)c1ccccc1-c1nc(-c2cccc(Cl)c2)no1 (stereo unspecified)	TDP43 rescue 13µM
COc1ccc(-c2nc3scc(CCNS(=O)(=O)c4cccs4)n3n2)cc1	TDP43 rescue 25µM (no result: aSyn yeast inh)
Nc1cc(N2CCCC2)ccc1[N+](=O)[O-]	none
Cc1cccc(Nc2c3c(nc4nncn24)CCC3)c1	TDP43 rescue 18µM (no result: aSyn yeast inh)
Cc1c(CCCl)c(Cl)n2c(nc3ccccc32)c1C#N	TDP43 rescue 7.08µM (no result: FUS yeast rescue)
Cc1cc(C)n2c3c(c(C#N)c2n1)CC(C)(C)OC3	none
COc1ccc(C(=O)NCCc2ccccc2)cc1OC	none
O=C(NC1CCCc2ccccc21)c1cccnc1 (stereo unspecified)	none
Cc1cc(C(=O)OCC(=O)NC2CCC(C)CC2)c(C)o1 (stereo unspecified)	none (no result: FUS yeast rescue)
COc1ccc(NCc2ccc([N+](=O)[O-])s2)cc1	TDP43 rescue inconclusive
COc1ccc(C)cc1NC(=O)CSCc1ccccc1C	TDP43 rescue 12.6µM
COc1ccc(CNC(=O)c2nnn(Cc3ccc(OC)cc3)c2N)cc1	none
COc1ccc([N+](=O)[O-])cc1NC(=O)CSCc1ccc(Br)cc1	TDP43 rescue 12.6µM
NC(=S)Nc1cc2ccccc2c2ccccc12	TDP43 rescue 22.4µM
N/C(Cc1ccc([N+](=O)[O-])cc1)=N\OC(=O)c1ccc2ccccc2c1	TDP43 rescue 11µM
COc1ccccc1Cn1c(SCC(=O)C(C)(C)C)nc2ccccc2c1=O	none (no result: aSyn yeast inh)
CC1(Cc2ccccc2Cl)C(=O)Nc2c(Cl)cccc21 (stereo unspecified)	aSyn yeast inh 3.5µM, TDP43 rescue inconclusive
O=C(N1CCN(c2ccccc2F)CC1)C1(c2cccs2)CCOCC1	TDP43 rescue inconclusive

Source: PubChem BioAssay (National Center for Advancing Translational Sciences (NCATS))
